Compounds with a hit are over-represented: about 2.6% of the library has one in this group of screens.
eIF4H inh: inhibitors of RNA binding by human eIF4H. eIF4H fluorescence polarization binding assay. hit rate 0.94% among 290,000. inhibition, % at 35 µM;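 further: calls also rest on retests at 20 µM and on dose response follow-up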
PHOSPHO1 block: inhibitors of human PHOSPHO1 phosphatase. Q8TCT1. recombinant PHOSPHO1, absorbance phosphatase assay. inhibition, % at 13.3 µM. hit rate 1.1% among 290,000. AID 1565; in the data active means inhibition above about 60%
PABP polyA inh: PABP-poly(A) binding inhibition. P11940. PABP-poly(A) RNA binding, fluorescence polarization. calls only at 35 µM. hit rate 1% among 290,000. AID 2014;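 further: calls also rest on retests at 20 µM and on dose response follow-up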
APOBEC3G inh: blocks human APOBEC3G single-stranded DNA deamination. recombinant A3G, ssDNA deamination FAM/TAMRA fluorescence. inhibition, % at 20 µM. hit rate 0.28% among 330,000. AID 493012;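 active means inhibition of at least 40% at 20 µM, with no more than 30% in the related APOBEC3A deaminase screen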;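 further: plate controls were DMSO wells with A3G for no effect and wells lacking A3G enzyme for full effect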
A3A deaminase: human APOBEC3A DNA deaminase inhibition | P31941 | recombinant A3A, FAM/TAMRA ssDNA deamination fluorescence | AID 493011 | hit rate 0.41% among 330,000 | inhibition, % at 20 µM;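 active means at least 40% inhibition at 20 µM here, with at most 30% in a related deaminase screen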;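 further: plate controls were A3A with DMSO for no effect and wells lacking A3A enzyme for full effect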
Target sequence (P31941 whole entry, looked up): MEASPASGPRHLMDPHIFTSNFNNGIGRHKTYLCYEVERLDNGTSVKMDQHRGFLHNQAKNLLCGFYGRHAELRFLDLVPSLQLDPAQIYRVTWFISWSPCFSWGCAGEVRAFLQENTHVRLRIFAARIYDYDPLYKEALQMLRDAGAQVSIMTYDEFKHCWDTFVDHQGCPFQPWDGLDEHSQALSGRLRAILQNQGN
MLLE-PAM2 inh: inhibitors of microRNA-mediated deadenylation, human PABP1 MLLE binding. hit rate 0.36% among 360,000. inhibition, % at 20 µM. GST-MLLE / FITC-PAM2 fluorescence polarization; in the data active means inhibition above about 35%, passing the limit was not always enough;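 further: plate controls were DMSO wells with GST-MLLE for no effect and wells lacking GST-MLLE protein for full effect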
A3A conf: confirmation of human APOBEC3A DNA deaminase inhibitors; shares compounds with A3A deaminase; recombinant A3A, ssDNA deaminase UDG fluorescence assay; inhibition, % at 20 µM; hit rate 63% among 1,400; AID 493151;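 active means inhibition reaching a set limit, 80% of the first screen's cutoff, at 20 µM in any replicate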;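 further: plate controls were DMSO wells with A3A for no effect and wells lacking A3A enzyme for full effect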
UDG ctr A3A: UDG inhibition in APOBEC3A counter-screen | shares compounds with A3A deaminase | UDG counterscreen, FAM/TAMRA uracil oligo fluorescence | inhibition, % at 20 µM | 1,000 tested, under 10 active | AID 504714
Starred values were filed as active, the others as inactive; i = inactive; · = no result given; + = active, no number. Unless noted, how the calls were made is not given here.

SMILES	eIF4H inh	PHOSPHO1 block	PABP polyA inh	APOBEC3G inh	A3A deaminase	MLLE-PAM2 inh	A3A conf	UDG ctr A3A
Cc1nc2ccc(NC(=O)c3cc(Cl)ccn3)cc2s1	3	19	i	-2	49*	-99	23	0
CCOC(=O)c1ccccc1NC(=O)COC(=O)Cc1ccccc1F	·	·	·	-10	-3	-4	·	·
CCOc1ccc(CN2CCC(C(=O)Nc3cccc(-c4ccn[nH]4)c3)CC2)cc1Cl	-2	-6	i	-5	-5	5	·	·
COC(=O)CSc1[nH]c2ccc(Br)cc2c1[N+](=O)[O-]	-3	2	i	-4	0	35	·	·
CC1(C)CC2CC(C)(CN2S(=O)(=O)c2cccc(C(=O)OCC(=O)NC(N)=O)c2)C1 (stereo not given)	·	·	·	4	54*	-74	1	·
COc1cccc2sc(Nc3nc(-c4ccncc4)cs3)nc12	-5	20	i	1	45*	21	24*	-3
COc1ccc(Cl)cc1N(CC(=O)Nc1ccc2c(c1)OCO2)S(C)(=O)=O	-7	69*	i	3	42*	-89	8	·
COc1cccc(OC)c1C(=O)Nc1cccc2c1CCCC2	-8	-8	i	-1	55*	-10	-3	1
COc1ccc(C(=O)OCC[N+]2(C)CCOCC2)cc1	4	11	i	19	61*	-131	73*	0
CSc1nc(-c2ccco2)nn1C(=O)Cc1ccccc1	2	20	i	-3	94*	21	-2	-3
O=C(CSc1ccccn1)Nc1cccc2ccccc12	1.8*	16	+	8	60*	-75	44*	-3
N#CC1(NC(=O)COc2ccccc2[N+](=O)[O-])CCCCC1	·	·	·	3	48*	-117	22	·
CC(C)(C)OC(=O)N[C@@H](C(=O)OC(C)(C)C)c1ccc(Br)cc1	·	·	·	-9	-1	12	·	·
O=C(c1noc2c1CCCC2)N1CCC(CO)(Cc2ccccc2Cl)CC1	0	47	i	-6	-3	-21	·	·
O=C(O)/C=C/c1ccc([N+](=O)[O-])o1	82	-4	i	2	24	-14	·	·
CCn1nc(NC(=O)COC)c2cc3cc(C)ccc3nc21	2	24	i	16	45*	-87	59*	0
Cn1c(=O)oc2cc(S(=O)(=O)Nc3ccccc3)ccc21	2	21	i	-7	-4	-16	·	·
CCOc1ccc(NC(=O)CC2C(=O)N(c3ccccc3)C(=O)N2CCc2cccs2)cc1 (stereo not given)	-6	-24	i	-6	72*	5	-51	-2
N#Cc1ccc(NC(=O)Cn2c3[n+](c4ccc(C(F)(F)F)cc42)CCCCC3)cc1	-5	-32	i	49	53	-119	·	·
COc1ccc(NC(=O)c2cc(-c3ccco3)nc3ccccc23)cn1	·	·	·	14	52*	1	45*	2
C[N+]1(CC(=O)OC2CCCCCCCCCCC2)CCCC1	-3	-5	i	37	80	-137	·	·
O=C(CNC(=O)Cc1ccccc1)N=Nc1c(O)[nH]c2ccccc12	3	24	i	-1	2	6	·	·
CC(C)c1ccc(OCC(=O)NN2C(=O)c3ccccc3C2=O)c(Br)c1	-7	15	i	-12	-2	8	·	·
COC/C=C/C1=CC2=CC(=O)C(C)(OC(=O)c3cnc4ccccc4n3)C(=O)C2=CO1 (stereo not given)	·	·	·	23	44*	·	39*	·
COCCn1c(SCC(=O)N2CC(=O)Nc3ccccc32)nc2ccccc21	4	-6	i	-11	-1	-10	·	·
SMILES	eIF4H inh	PHOSPHO1 block	PABP polyA inh	APOBEC3G inh	A3A deaminase	MLLE-PAM2 inh	A3A conf	UDG ctr A3A
COCc1cc(S(=O)c2ccc(Cl)cc2)nc(C)n1 (stereo not given)	-2	-84	i	·	·	27	·	·
O=C(NC(=S)N1CCN(c2ccc(C(F)(F)F)cc2[N+](=O)[O-])CC1)c1cccs1	2	21	i	-6	-5	15	·	·
CCOCc1cnc(C)nc1NCC(=O)c1c(C)[nH]c2ccc(OC)cc12	+	64*	+	21	55*	-102	80*	2
CC1(C)CC(N2CCCC2)=CC(=[N+]2CCCCC2)C1	5	4	i	19	51*	-134	71*	5
CCn1c(C)nc2cc(S(=O)(=O)Nc3ccc(C)cc3)ccc21	8	-38	+	17	66*	-139	55*	2
NC(=O)C1CCCN(CC(O)COCc2ccc(Cl)cc2)C1 (stereo not given)	-2	40	i	-2	0	1	·	·
O=C1CC(c2ccccc2)c2cc(O)ccc2O1 (stereo not given)	4	1	i	-2	2	10	·	·
CC[n+]1cccc(-c2nc3ccccc3s2)c1	6	-5	i	13	53*	-145	64*	-1
CCN1C(=NCCc2ccccn2)N[C@@H](c2cccc(F)c2)C(C(=O)OC)=C1C	·	-86	·	5	48*	-75	63*	-2
Cc1cc(C)c(CSc2ncnc3nc[nH]c23)c(C)c1	-2	-10	i	9	53*	-79	10	·
CC(C)(C)c1ccc(CCC2OCC(C[N+]3(C)CCOCC3)O2)cc1 (stereo not given)	-4	-1	i	19	45*	-124	73*	-1
CCn1cc(C(=O)NCc2ccc(Cl)cc2)c(=O)c2cc(S(=O)(=O)N(C)C)ccc21	2	14	i	-7	-1	-18	·	·
COc1cccc(-c2nnn(CC(C)=O)n2)c1	-2	-4	i	0	53*	12	-7	0
O=C(NC1CCCC1)C(c1ccccn1)N(C(=O)c1csnn1)c1ccc(F)cc1 (stereo not given)	-4	35	i	-6	72*	-14	-6	-3
CCCC(=O)Nc1nn(C)c2nc3cc(C)ccc3cc12	7	-4	i	-6	-3	·	·	·
COc1ccc(CNC(=O)COC(=O)/C=C/c2cccc(Cl)c2)cc1	·	·	·	-6	-1	-1	·	·
N=C1C(=O)OCC1c1ccccc1NC(=O)c1ccccc1 (stereo not given)	2	5	i	-7	-2	-1	·	·
COc1ccc(C(=O)COC(=O)c2ccc3c(c2)OCO3)c(OC)c1	·	·	·	-3	3	-5	·	·

Source: PubChem (Sanford-Burnham Center for Chemical Genomics)
